# MARV entry inh – inhibitors of Marburg virus binding or cell entry. 300,000 compounds, 1.8% hits. AID 540276. Potency, µM (series often up to 37.8 µM), inactives show at the highest dose activity change, negative = inhibition, most hits filed as inhibitors. Marburg virus pseudotyped entry inhibition, cell reporter; calls by dose curve; tested in HEK293 cells; note: potency is the fitted concentration of half-maximal effect; % is set by controls: 0 for no effect and ±100 for the full control effect
# Shiga inhibitor – blocks Shiga toxin action in Vero cells | Vero cells, Shiga toxin protein synthesis inhibition reporter | 290,000 compounds, 9.2% hits | inhibition, % at 38.7 µM; in the data active = inhibition mostly above about 28%, no sharp cut-off; inactive = mostly below about 43%; note: 0% is about no effect
# LASV entry inh – inhibitors of Lassa virus binding or cell entry | Potency, µM (highest dose often 37.9 µM), without a hit: at the top dose activity change, negative = inhibition, actives largely listed as inhibitors | AID 540256 | 300,000 compounds, 1.2% hits | Lassa virus pseudotype entry inhibition, cell reporter; calls by dose curve; tested in HEK293 cells; note: potency is the fitted concentration of half-maximal effect; % is set by controls: 0 for no effect and ±100 for the full control effect; nearly all actives have a fitted effect of over 50% in size
# VACV Venus inh – vaccinia inhibition (Venus reporter); Vaccinia virus Venus reporter expression, fluorescence; Potency, µM (titrated, usually from 36.5 µM), inactives show at the top dose activity change, negative = inhibition, actives largely listed as inhibitors; AID 720580; 330,000 compounds, 0.46% hits; calls by dose curve; tested in A549 cells; note: potency is the fitted concentration of half-maximal effect; % is set by controls: 0 for no effect and ±100 for the full control effect; nearly all actives have a fitted effect of over 30% in size
# Vaccinia mCherry – inhibitors of vaccinia virus infection (mCherry reporter signal); Vaccinia virus mCherry reporter infection, fluorescence; Potency, µM (top dose mostly 36.5 µM), inactives show at the highest dose activity change, negative = inhibition, usual class: inhibitors; 310,000 compounds, 0.63% hits; calls by dose curve; tested in A549 cells; note: potency is the fitted concentration of half-maximal effect; % is set by controls: 0 for no effect and ±100 for the full control effect; nearly all actives have a fitted effect of over 35% in size
# CHX counter – affects cycloheximide protein synthesis inhibition readout, counter-screen. cell reporter, cycloheximide protein synthesis inhibition counterscreen. max response, %. 300,000 compounds, 12% hits. AID 2314; in the data active = max response mostly above about 13%, no sharp cut-off; inactive = mostly below about 14%; note: read at 38.3 µM for the half of the compounds with a filed dose; 0% is about no effect
# Starred values were filed as active, the others as inactive; i = inactive; ? = inconclusive; · = not tested or not shown; [ ] = dose if it differs, or a comment. This excerpt belongs to a sample that is enriched for hits.
SMILES,MARV entry inh,Shiga inhibitor,LASV entry inh,VACV Venus inh,Vaccinia mCherry,CHX counter
c1ccc2c(Oc3ccc4c(c3)OCO4)nncc2c1,?,76.0*,-8.8%,?,·,29.4*
CCOC(=O)C1=C(O)c2ccccc2C(=O)/C1=C\c1ccc(CC)cc1,2.06µM*,58.5*,?,·,·,31.4*
COc1ccc(CCNC(=O)C2CCC(=O)N2CCc2ccccc2)cc1OC (centres undefined),·,124.9*,·,·,·,25.7*
O=NN(CC(=O)NN=CC=Cc1ccccc1)CC(=O)NN=CC=Cc1ccccc1,·,·,·,-7.1%,i,·
O=C(Nc1ccc(N2CCCCC2)cc1)c1cccnc1Cl,23.1%,72.4*,?,-10.6%,i,33.3*
Fc1cccc(/C=N/N=C/c2cccc(F)c2)c1,?,111.6*,?,-2.9%,-5.1%,31.4*
CN(/N=C/c1ccccc1O)C(=S)c1ccccc1,?,77.0,17.5%,-16.0%,-14.9%,24.7*
COc1ccc([N+](=O)[O-])cc1NCc1cccc([N+](=O)[O-])c1,0.8%[46.1 µM],-2.6,?,10µM*,?,11.5
COc1ccc(CNC(=O)C2CCN(C(=O)c3cccc(Cl)c3)CC2)cc1,-1.3%,-4.7,-22.4%,-10.2%,-6.1%,1.2
O=C(O)CNC(=O)c1ccc2c(c1)OCCO2,0.1%,4.9,9.0%,-5.6%,-9.1%,5.3
Cc1cccc2cc(CN(CC3CCCO3)C(=O)c3ccccc3F)c(N(C)C)nc12 (centres undefined),·,·,·,17.1%,-5.7%,·
COc1ccc(NC(=O)C(=O)NCC2(c3ccccc3)CCCC2)c(OC)c1,7.6%[46.1 µM],·,-22.9%[46.1 µM],-8.6%,i,·
CCOc1ccc(NC(=O)c2cnsn2)cc1,8.91µM*,54.8*,?,-2.0%,-4.9%,30.1*
CN(C)CCCn1c2c3ccccc3ccc2c2oc(=O)c3ccccc3c21,?,·,?,?,22.4µM*,·
O=C(COc1cccc2cccnc12)NCC(F)(F)F,-13.4%[46.1 µM],-5.4,-2.3%,2.2%,-15.8%,-2.7
Cc1cccc(-n2c(C)cc(C(=O)C(=O)Nc3nncs3)c2C)c1,?,·,-10.7%[46.1 µM],0.7%,-4.4%,·
Cc1cc(N2CCOCC2)nc2ccc(NC(=O)CCC(=O)N3CCN(c4ccccc4F)CC3)cc12,?,28.6,?,-19.8%,-13.6%,22.0*
Cc1nc(-c2cccc(NC(=O)c3ccc(Br)o3)c2)cs1,·,25.5,·,·,·,16.5
CCOc1cc(/C=N/Nc2nc(-c3cccc(S(=O)(=O)N4CCCC4)c3)cs2)ccc1O,?,8.9,?,?,?,-2.0
O=C(OCC#CCSc1nc2ccccc2s1)c1ccco1,?,69.1,35.8%[14.3 µM],?,-25.8%,36.6*
Nc1nc(=O)c2ccccc2s1,?,·,19.8%,2.8%,-12.5%,·
O=C(NCCOc1ccccc1)c1ccccc1Cl,?,55.4*,?,-6.8%,-7.9%,43.3*
CCc1nc2ccc(C(=O)N3CCN(CC)CC3)cc2nc1CC,·,2.6,·,·,·,-3.2
O=C(C#Cc1ccccc1)c1ccco1,?,-14.7,11.2µM*,12.6µM*,10µM*,-7.0
CC1(C(=O)NS(=O)(=O)c2ccc(F)cc2F)CCN1C(=O)Cc1cc(F)ccc1F (centres undefined),·,·,·,2.0%,36.0%,·
SMILES,MARV entry inh,Shiga inhibitor,LASV entry inh,VACV Venus inh,Vaccinia mCherry,CHX counter
Cc1cccc(C)c1OCc1cc(=O)n2ccsc2n1,-25.6%[46.1 µM],·,?,-10.7%,-10.6%,·
COc1cccc(N2C(=O)NC(=O)/C(=C/c3ccc4c(c3)Cc3ccccc3-4)C2=O)c1,-15.3%,40.2,17.5%,-15.3%,i,19.2*
COc1cccc2cc(C(=O)Nc3ccc(CC(=O)O)cc3)c(=O)oc12,10µM*,·,?,12.2%,4.7%,·
O=C(Oc1ccc(OC(=O)N2CCCCC2)cc1)N1CCCCC1,·,-10.1,·,·,·,5.9
CCCn1c(NC(=O)c2ccc(C)cc2)nc2ccccc21,-26.9%,41.8*,14.7%,-24.5%,-21.6%,16.7*
CC(=O)NC(=O)c1ccc(-c2ccc(Cl)cc2)o1,?,16.9*,?,-13.2%,i,25.0*
CNC(=O)C1CCN(Cc2cc3ccccc3n2Cc2cccc(C)c2)CC1,·,·,-24.6%[46.1 µM],-6.0%,-7.0%,·
COc1ccc(S(=O)(=O)N2CCC(C(=O)NCCCN3CCOCC3)CC2)cc1,·,17.7,·,·,·,0.0
Cc1nn(-c2ccccc2)nc1C(=O)c1c(C)[nH]n(-c2ccccc2)c1=O,28.0%[46.1 µM],-3.7,-0.1%[46.1 µM],0.0%,i,16.0
COc1ccccc1OCCCOc1ccc([N+](=O)[O-])cc1Cl,?,125.7*,18.7%,?,·,50.0*
O=c1[nH]c(=O)n(C2OC(CO)C(O)C2O)cc1Br (centres undefined),0.1%[46.1 µM],1.7,-17.4%,-9.0%,-9.7%,-5.2
CCC(c1nc2ccccc2[nH]1)N(Cc1cccnc1)C(=O)c1cc(-c2ccccc2)on1 (centres undefined),·,·,·,0.7%,3.2%,·
O=C(Cc1ccccc1)c1ccc(N2CCOCC2)cc1,?,·,-18.8%,-25.1%,-0.8%,·
CS(=O)(=O)Nc1ccc(C(=O)NCCc2ccccc2)cc1,28.6%,69.2*,7.4%,?,·,30.6*
Cc1ccsc1/C=C1/SC(=O)N(CC(=O)N2CCOCC2)C1=O,?,69.9,24.1%,-19.0%,·,24.8*
CCc1ccc(C(=O)CN2CCSC2=N)cc1,?,71.0*,?,·,·,83.4*
c1ccc(OCc2nc(-c3ccncc3)no2)cc1,1.4%,109.9*,?,11.7%,-0.7%,49.6*
O=[N+]([O-])c1ccc(C=Nc2cccc3ccccc23)s1,?,37.7,?,-6.1%,-18.5%,-2.7
Cc1cc(NC(=O)CN2CCCCC2)no1,-17.0%[46.1 µM],25.3,-3.1%,-2.2%,i,-2.2
Cc1ccc(NC(=S)NC(=O)C2CC2)cc1Cl,·,52.9*,·,·,·,28.1*
Clc1nc(-c2cccnc2)nc2scc(-c3ccccc3)c12,-3.3%,40.1*,-1.3%,·,·,28.5*
Cc1c(C(=O)Nc2ccc(F)c(F)c2)oc2ccc(S(=O)(=O)N3CCC4(CC3)OCCO4)cc12,·,·,11.1%[46.1 µM],?,-24.3%,·
COc1cccc(-c2cc3c(c(OC)c2)OCCN(S(=O)(=O)c2ccccc2OC(F)(F)F)C3)n1,·,·,·,-6.3%,-16.4%,·
COc1cccc(NC(=S)N2c3ccccc3CC2C)c1 (centres undefined),16.0%[46.1 µM],30.7,5.5%[46.1 µM],-10.2%,?,18.8*
CCSc1nnc2ccc(-c3ccc(OC)c(OC)c3)nn12,-22.8%[46.1 µM],18.8,-23.8%,-18.3%,i,24.9*
CCCC(c1nnnn1Cc1ccc(F)cc1)N1CCN(C)CC1 (centres undefined),17.4%,12.6,-9.2%[46.1 µM],-15.6%,i,-2.5
Fc1cccc2sc(Nc3nnc(-c4ccccc4)o3)nc12,?,46.2*,?,-27.9%,?,27.3*
O=C(CN(CC1CCCO1)C(=O)CNS(=O)(=O)c1ccc(F)cc1)NCc1ccc(F)cc1 (centres undefined),-2.9%[46.1 µM],-4.7,-17.8%,-2.8%,-0.5%,-3.6
O=C(CSc1nc2ccccc2c(=O)n1Cc1ccco1)N1CCCCCC1,-14.9%,19.9,?,·,·,16.6*
